According to PubChem BioAssay (NCATS):
Records with an inconclusive call do not appear. A call without a number means that no potency is given here. Unmarked numbers belong to inactive results. Active and inactive are the calls of the source. Calls follow the shape of the dose curve; as a rule, active = well fitted curve in the direction sought with a large enough effect; inconclusive = small, poorly fitted or top-dose-only effect, or another doubt; inactive = no such curve, though single readings can be large; an effect the other way counts as inactive or inconclusive.

Columns and labels:
[1] = target: Rap guanine nucleotide exchange factor 3 (Homo sapiens) (UniProt O95398); assay: Confirmatory qHTS for antagonist of cAMP-regulated guanine nucleotide exchange factor 3 (EPAC1) (AID 1645880); settings: EPAC1 Rap1B-BODIPY-GDP exchange, fluorescence; activity, negative = inhibition: at 115 µM (top of the series); also: nearly all actives have a fitted effect of over 55% in size; also: potency is read from the fitted curve at half-maximal effect
Sequence of Rap guanine nucleotide exchange factor 3 (Homo sapiens) (O95398 whole entry, looked up): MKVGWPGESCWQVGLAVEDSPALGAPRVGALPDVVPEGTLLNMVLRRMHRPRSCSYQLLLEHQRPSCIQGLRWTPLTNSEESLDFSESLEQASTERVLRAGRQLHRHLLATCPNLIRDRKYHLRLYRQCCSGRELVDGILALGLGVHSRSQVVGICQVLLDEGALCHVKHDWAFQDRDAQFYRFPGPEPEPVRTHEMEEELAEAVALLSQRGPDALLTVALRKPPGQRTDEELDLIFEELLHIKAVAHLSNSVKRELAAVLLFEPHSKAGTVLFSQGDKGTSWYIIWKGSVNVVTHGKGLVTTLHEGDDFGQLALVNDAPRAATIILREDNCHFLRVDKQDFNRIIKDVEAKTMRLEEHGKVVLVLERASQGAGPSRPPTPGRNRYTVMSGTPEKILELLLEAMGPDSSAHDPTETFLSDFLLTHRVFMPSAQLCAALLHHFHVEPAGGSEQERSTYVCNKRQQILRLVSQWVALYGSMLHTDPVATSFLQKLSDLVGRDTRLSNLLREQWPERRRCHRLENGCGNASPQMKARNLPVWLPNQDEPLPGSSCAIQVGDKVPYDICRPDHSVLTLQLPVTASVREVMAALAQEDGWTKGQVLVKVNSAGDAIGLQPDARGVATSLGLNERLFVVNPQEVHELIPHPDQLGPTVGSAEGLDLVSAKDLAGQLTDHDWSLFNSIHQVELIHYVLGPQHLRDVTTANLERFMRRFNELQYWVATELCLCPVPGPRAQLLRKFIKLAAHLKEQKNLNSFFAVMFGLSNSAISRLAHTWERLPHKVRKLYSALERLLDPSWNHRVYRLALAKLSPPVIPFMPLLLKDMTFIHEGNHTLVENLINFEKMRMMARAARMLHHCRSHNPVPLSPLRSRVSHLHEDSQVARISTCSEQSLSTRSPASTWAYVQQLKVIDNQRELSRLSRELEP
Outline: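 Released BODIPY-GDP fluoresces less than Rap1-bound BODIPY-GDP; the signal is followed at 480/540 nm at 5-min intervals over 30 min, after 5 min at room temperature. Reactions contain 100 nM EPAC1, 250 nM RAP1B-BODIPY-GDP and 50 uM GDP; results are normalized to ATA and DMSO.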

[2] = target: Rap guanine nucleotide exchange factor 3 (Homo sapiens) (UniProt O95398); assay: Confirmatory qHTS for agonist of cAMP-regulated guanine nucleotide exchange factor 3 (EPAC1) (AID 1645881); also: nearly all actives have a fitted effect of over 75% in size; also: potency is read from the fitted curve at half-maximal effect;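 as to activation: EPAC1 catalysed release of BODIPY-GDP from Rap1B seen as fluorescence loss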
[3] = target: Rap guanine nucleotide exchange factor 4 (Homo sapiens) (UniProt Q8WZA2); assay: Confirmatory qHTS for agonist of cAMP-regulated guanine nucleotide exchange factor 4 (EPAC2) (AID 1645884);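 also: nucleotide exchange releases bodipy-GDP from Rap1 and this lowers its fluorescence; nearly all actives have a fitted effect of over 65% in size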; also: potency is read from the fitted curve at half-maximal effect
Sequence of Rap guanine nucleotide exchange factor 4 (Homo sapiens) (Q8WZA2 whole entry, looked up): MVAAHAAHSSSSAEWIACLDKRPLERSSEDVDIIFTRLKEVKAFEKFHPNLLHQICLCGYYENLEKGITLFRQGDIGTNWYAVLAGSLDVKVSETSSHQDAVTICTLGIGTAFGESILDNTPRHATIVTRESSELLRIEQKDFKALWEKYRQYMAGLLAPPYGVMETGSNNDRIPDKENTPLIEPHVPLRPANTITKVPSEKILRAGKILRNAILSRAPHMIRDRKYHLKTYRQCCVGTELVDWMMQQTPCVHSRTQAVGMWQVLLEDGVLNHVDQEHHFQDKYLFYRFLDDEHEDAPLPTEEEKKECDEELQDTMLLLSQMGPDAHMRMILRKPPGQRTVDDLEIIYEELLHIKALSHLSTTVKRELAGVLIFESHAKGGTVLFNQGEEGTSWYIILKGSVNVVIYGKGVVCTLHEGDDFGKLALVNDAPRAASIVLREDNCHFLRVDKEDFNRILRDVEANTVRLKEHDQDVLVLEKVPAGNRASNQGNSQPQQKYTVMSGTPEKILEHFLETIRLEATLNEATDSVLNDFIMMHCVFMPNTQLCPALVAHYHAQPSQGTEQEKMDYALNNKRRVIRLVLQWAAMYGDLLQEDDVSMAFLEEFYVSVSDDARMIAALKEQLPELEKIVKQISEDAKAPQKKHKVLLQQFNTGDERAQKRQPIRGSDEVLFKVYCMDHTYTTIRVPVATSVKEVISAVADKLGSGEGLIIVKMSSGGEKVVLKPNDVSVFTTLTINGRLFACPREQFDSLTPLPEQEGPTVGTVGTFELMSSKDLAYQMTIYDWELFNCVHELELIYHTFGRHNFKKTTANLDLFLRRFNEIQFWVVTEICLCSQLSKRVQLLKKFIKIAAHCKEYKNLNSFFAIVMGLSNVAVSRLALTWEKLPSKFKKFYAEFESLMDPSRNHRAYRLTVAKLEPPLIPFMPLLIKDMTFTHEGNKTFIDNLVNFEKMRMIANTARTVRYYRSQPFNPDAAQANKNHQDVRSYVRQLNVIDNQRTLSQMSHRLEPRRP

[4] = target: Rap guanine nucleotide exchange factor 3 (Homo sapiens) (UniProt O95398); assay: Counterscreen qHTS for antagonist of cAMP-regulated guanine nucleotide exchange factor 3 (EPAC1) (AID 1645888)
Outline: (§1)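 Measured: fluorescence of BODIPY-GDP bound to Rap1B, which falls as exchange proceeds. Conditions include 50 uM competing GDP, 5 and 30 min reads, and a later cAMP challenge for antagonist detection.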

[5] = target: Rap guanine nucleotide exchange factor 3 (Homo sapiens) (UniProt O95398); assay: Counterscreen qHTS for agonist of cAMP-regulated guanine nucleotide exchange factor 3 (EPAC1) (AID 1645889); also: nearly all actives have a fitted effect of over 40% in size; also: potency is read from the fitted curve at half-maximal effect
Outline: as §1

SMILES	Potency [1]	Potency [2]	Potency [3]	Potency [4]	Potency [5]	activation [3]	activity change, negative = inhibition [4]	activation [5]
Cc1cc(C)cc(NC(=O)CSc2nnc(-c3cc4occc4n3C)n2-c2ccccc2C)c1	inactive	inactive	inactive	inactive				
N#Cc1c(C(F)(F)F)cc(-c2ccccc2)nc1SCc1nc(N)nc(N2CCOCC2)n1	inactive	inactive	inactive	inactive				
O=C(c1sc2cc(F)ccc2c1Cl)N1CCN(c2ccccc2)CC1	inactive	inactive	inactive	inactive				
CCCCn1nnnc1C(c1ccccc1)N1CCN(c2ccc(F)cc2)CC1 (stereo not drawn)	inactive	inactive	inactive	inactive				
Cc1nc2sc(C(c3cccs3)N3CCN(C(=O)c4ccco4)CC3)c(O)n2n1 (stereo not drawn)	inactive	inactive	inactive	inactive				
COc1ccccc1Nc1nc2ccc(C)cc2cc1C#N	inactive	inactive	inactive	inactive				
CC(C)=CCc1c(O)cc2oc3c(CC=C(C)C)c(O)c(O)c(CC=C(C)C)c3c(=O)c2c1O	75.7 µM (active)	inactive	inactive	inactive				
CC(=O)c1ccc(N2CCN(C(=O)/C=C/c3ccc4ccccc4n3)CC2)cc1	inactive	inactive	89.1 µM (active)	inactive				
O=C1CC2(CCCCC2)Oc2ccc(F)cc21	inactive	inactive	inactive	inactive				
CNc1ccc(-c2nc(-c3ccco3)no2)cc1[N+](=O)[O-]	inactive	inactive	inactive	inactive	inactive			
COc1cc(CN2C(=O)C(C)ON=C2c2cccs2)cc(OC)c1 (stereo not drawn)	inactive	inactive	inactive	inactive				
O=S(=O)(c1ccc(Cl)cc1Br)N1CCCCC1	inactive	inactive				12.1% [at 17.1 µM, percent relative to cAMP agonist control]	-6.37% [at 30.8 µM]	10.6% [at 30.8 µM]
O=c1[nH]nc(CNc2ccc(O)cc2)c2ccccc12	inactive	inactive	inactive	inactive				
CC(C)NC(=O)c1sc(=S)n2c1[nH]c(=O)c1ccc(C(=O)NCCc3ccc(Cl)cc3)cc12	50.1 µM (active)	inactive				4.17% [at 17.1 µM, percent relative to cAMP agonist control]	-15.1% [at 30.8 µM]	
Cc1nc(-c2ccc(C(=O)Nc3cccc(Br)c3)cc2)cs1	inactive	inactive	inactive	inactive				
COc1ccc(NC(=O)c2cc(-c3ccco3)nc3ccccc23)cc1S(=O)(=O)N1CCOCC1	9.53 µM (active)	inactive	inactive	inactive				
CN(C)CCNC(=O)c1ccc(-c2cn3c(-c4ccc(Oc5ccccc5)cc4)cnc3cn2)cc1	inactive	inactive	inactive	inactive				
O=C(O)CSc1cc(NS(=O)(=O)c2ccc(Cl)cc2)c2ccccc2c1O	75.7 µM (active)	inactive	inactive	inactive				
Cc1cnc(C(=O)OCC(=O)Nc2ccc(Oc3ccccc3)cc2)cn1	inactive	inactive	inactive	inactive				

SMILES	Potency [1]	Potency [2]	Potency [3]	Potency [4]	Potency [5]	activation [3]	activity change, negative = inhibition [4]	activation [5]
C[C@@H]1CC=C[C@H]2[C@H]1C(=O)N(Cc1ccccc1)[C@H]2c1ccc(-c2ccoc2)cc1F	inactive	inactive	inactive	inactive				
COc1cccc(N(C(=O)c2ccco2)C(C(=O)NC2CCCC2)c2cccnc2)c1 (stereo not drawn)	inactive	inactive	inactive	inactive				
CC(=O)CCc1oc2ccccc2c1-c1ccccc1	inactive	inactive				6.69% [at 17.1 µM, percent relative to cAMP agonist control]	-10.9% [at 30.8 µM]	-0.404% [at 30.8 µM]
Cc1noc(C)c1COc1ccccc1C(=O)NCCc1ccc(Cl)cc1	inactive	inactive	inactive	inactive	inactive			
Cc1cccc(C)c1-n1nnnc1C(c1ccnc2ccccc12)N(CCC#N)Cc1ccccc1 (stereo not drawn)	inactive	inactive	inactive	inactive				
COc1ccc(/C=C2\N=C(SC)N(c3ccccc3OC)C2=O)cc1	inactive	inactive				7.24% [at 17.1 µM, percent relative to cAMP agonist control]	-8.08% [at 30.8 µM]	
CC1=CC(C)(C)N(C(=O)c2ccc(F)cc2)c2cc3c(cc21)OCO3	inactive	inactive	inactive	inactive				
CC(Oc1ccc(Cl)cc1Cl)c1ccn[nH]1 (stereo not drawn)	inactive	inactive	inactive	inactive	inactive			
COc1cc(/C=C2\C(=N)N3N=C(S(C)(=O)=O)SC3=NC2=O)ccc1OS(=O)(=O)c1ccc(C)cc1	60.1 µM (active)	inactive	inactive	inactive				
CC(C)C(NC(=O)c1ccccc1)C(=O)OCn1nnc2ccccc2c1=O (stereo not drawn)	inactive	inactive	inactive	inactive				
COc1ccccc1C(=O)C1CCCN(C(=O)c2ccc3c(c2)OCCO3)C1 (stereo not drawn)	inactive	inactive	inactive	inactive	inactive			
O=C(Cc1ccc(F)cc1)Nc1ccccc1Sc1ccccc1	inactive	inactive	inactive	inactive				
CN1OC[C@@H]2CN(Cc3ccc(Cl)cc3)[C@H](c3ccc(-n4ccnc4)cc3)C[C@@H]21	inactive	inactive				4.62% [at 17.1 µM, percent relative to cAMP agonist control]	1.17% [at 30.8 µM]	
Cc1ccc(S(=O)(=O)Nc2ccccc2C(=O)Nc2nc(-c3ccc(F)cc3)cs2)cc1	42.6 µM (active)	inactive	inactive	inactive				
CCOC(=O)C1Nc2c(F)cc(C)cc2C2c3ccccc3CC12 (stereo not drawn)	inactive	inactive	inactive	inactive				
O=C1C(=Cc2ccccc2Cl)CCc2ccccc21	inactive	inactive	inactive	inactive	inactive			
COC(=O)/C(=C/Nc1ccc(O)cc1)[N+](=O)[O-]	inactive	inactive	inactive	inactive				
COc1ccc(C2=CC(=O)OC3(CCCCC3)O2)cc1	inactive	inactive				5.5% [at 17.1 µM, percent relative to cAMP agonist control]	-23.4% [at 30.8 µM]	7.07% [at 30.8 µM]
CCCCOc1ccc(NS(=O)(=O)c2ccc(-n3cnnn3)cc2)cc1	inactive	inactive	inactive	inactive				

SMILES	Potency [1]	Potency [2]	Potency [3]	Potency [4]	Potency [5]	activation [3]	activity change, negative = inhibition [4]	activation [5]
Cc1ccc(-c2nnc(Nc3ccc4c(c3)OCO4)c3ccccc23)cc1S(N)(=O)=O	47.8 µM (active)	inactive	inactive	inactive				
CCC(=O)N1CCc2cc(OC)c(OC)cc2C1COc1ccc(F)cc1 (stereo not drawn)	inactive	inactive				5.75% [at 17.1 µM, percent relative to cAMP agonist control]	-5.57% [at 30.8 µM]	
CC(C)CSC1=NSC2=NC(=O)/C(=C\c3coc4ccccc4c3=O)C(=N)N12	inactive	inactive	112 µM (active)	inactive	inactive			
CSCCC(NS(=O)(=O)c1ccc2c(c1)oc(=O)n2C)C(=O)NC1CCCCC1 (stereo not drawn)	inactive	inactive	inactive	inactive	inactive			
COC(=O)C1=C(C)N(CCCC(=O)O)C(=O)NC1c1ccc(-c2ccccc2)cc1 (stereo not drawn)	inactive	inactive	inactive	inactive	inactive			
COc1ccc([C@H]2CC(=O)C=C(c3cc(OC)ccc3OC)C2)cc1	inactive	inactive	inactive	inactive	inactive			
CC(=O)NC(c1cccc(F)c1)c1nc(-c2cccs2)cs1 (stereo not drawn)	inactive	inactive	inactive	inactive	inactive			
CC(=O)OCCNc1cc(N2CCN(C)CC2)c2noc3c2c1C(=O)c1ccccc1-3	inactive	inactive	inactive	inactive	inactive			
O=C(c1ccccc1)C(c1ccccc1)c1ccccc1	inactive	inactive				0.697% [at 17.1 µM, percent relative to cAMP agonist control]	2.63% [at 30.8 µM]	12.8% [at 30.8 µM]
O=C1C=CC(=O)c2c(O)c(N3CCN(CCO)CC3)c(Cl)c(O)c21	37.9 µM (active)	inactive	inactive	inactive	inactive			
CCOc1ccc(C(=O)Nc2c(C(=O)Nc3ccccc3F)oc3ccccc23)cc1OCC	inactive	inactive	inactive	inactive	inactive			
CCCN(C(=O)COC(=O)COc1c(C)cccc1C)c1c(N)n(Cc2ccccc2)c(=O)[nH]c1=O	inactive	inactive	inactive	inactive	inactive			
O=C1c2ccccc2S(=O)(=O)c2cc(N3CCC(C(=O)N4CCCCC4)CC3)ccc21	inactive	89.1 µM (active)	100 µM (active)	inactive	56.2 µM (active)			
COc1nc(-c2ccccc2)c2cc(Br)ccc2n1	inactive	inactive				-6.23% [at 17.1 µM, percent relative to cAMP agonist control]	8.88% [at 30.8 µM]	24.2% [at 30.8 µM]
CC(C1CC1)N(C(=O)NC1CCS(=O)(=O)C1)c1ccccc1 (stereo not drawn)	inactive	inactive	inactive	inactive	inactive			
CCCC(=O)NCCCc1nc2ccccc2n1C	inactive	inactive	inactive	inactive	inactive			
O=[N+]([O-])c1cc(/C=N/O)ccc1Oc1ccccc1Cl	inactive	inactive	inactive	inactive	inactive			
Cc1ccc2oc(C(=O)N(Cc3ccc(N(C)C)cc3)CC3CCCO3)c(C)c2c1 (stereo not drawn)	inactive	inactive	inactive	inactive	inactive			
